Compounds without any hit were thinned out: in the full panel of roughly 83,000, 20% have a hit.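 Plates (96-well) were seeded with cells, treated with compound at one concentration, and incubated for 48 hours before percent growth was determined.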 Unmarked numbers belong to inactive results. The source made the active and inactive calls. Rule for the calls: active = growth percent below 10; inactive = the rest.
Tests used:
Assay in all cases: NCI-60 one-dose screen, 48 h (100 = growth as untreated, 0 = no growth, -100 = all killed)
Conditions in all cases: 10 µM unless noted
NCI-H23 lung = test system: NCI-H23 lung
NCI-H226 lung = test system: NCI-H226 lung
NCI-H322M lung = test system: NCI-H322M lung
HOP-62 NSCLC = test system: HOP-62 NSCLC
NCI-H460 lung = test system: NCI-H460 lung
HOP-92 NSCLC = test system: HOP-92 NSCLC
NCI-H522 lung = test system: NCI-H522 lung
A549/ATCC NSCLC = test system: A549/ATCC NSCLC
786-0 renal = test system: 786-0 renal
COLO 205 colon = test system: COLO 205 colon
DU-145 prostate = test system: DU-145 prostate
K-562 leukemia = test system: K-562 leukemia
MALME-3M melanoma = test system: MALME-3M melanoma
MDA-MB-231 breast = test system: MDA-MB-231 breast
RXF 393 renal = test system: RXF 393 renal
SF-268 CNS = test system: SF-268 CNS
SF-295 CNS = test system: SF-295 CNS
SF-539 CNS = test system: SF-539 CNS
UACC-257 melanoma = test system: UACC-257 melanoma
M14 melanoma = test system: M14 melanoma

Row | SMILES | growth (NCI-H23 lung) | growth (NCI-H226 lung) | growth (NCI-H322M lung) | growth (HOP-62 NSCLC) | growth (NCI-H460 lung) | growth (HOP-92 NSCLC) | growth (NCI-H522 lung) | growth (A549/ATCC NSCLC) | growth (786-0 renal) | growth (COLO 205 colon) | growth (DU-145 prostate) | growth (K-562 leukemia) | growth (MALME-3M melanoma) | growth (MDA-MB-231 breast) | growth (RXF 393 renal) | growth (SF-268 CNS) | growth (SF-295 CNS) | growth (SF-539 CNS) | growth (UACC-257 melanoma) | growth (M14 melanoma)
1 | N=C(N)c1ccc(OCCSCCOc2ccc(C(=N)N)cc2)cc1 | 36.2% | 58.8% | 78.3% | 72.5% | 27.1% | 79.2% | 48.5% | 57.4% | 80.2% | 79.5% | 71.7% | 54.3% | 52.2% | 82.1% | 105% | 74.2% | -33.5% (active) | 76.5% | 76.2% | 75.3%
2 | CN(C)c1ccc(C(=S)c2ccc(N(C)C)cc2)cc1 | 78.9% | 85.9% | 103% | 65.8% | 92.6% | 71.3% | 29% | 67% | 95.6% | 62% | 98.9% | 28.4% | 50.3% | 72.2% | 84.2% | 79.7% | 80% | 77.1% | 81% | 51.1%
3 | O=c1cc(C(F)(F)F)c2cc(-c3cc4ccccc4c(=O)o3)c(O)cc2o1 | 54.9% | 68.4% | 87.6% | 82.6% | 58.9% | -0.397% (active) | 31.3% | 78.5% | 80.2% | 107% | 96.5% | 50% | 91.5% | 85.7% | 86.3% | 79.2% | 89.4% | 73.3% | 70.6% | 68%
4 | CN(C)C1CN(C(=O)c2cc(-c3ccc4ncnc(N5CCc6cc(F)c(Cl)cc65)c4c3)cnc2N)C1 | 23.9% | 30.7% | 5.68% (active) | 16.5% | 12.7% | -15% (active) | 16.3% | 6.53% (active) | 7.47% (active) | 20.4% | 9.86% (active) | 23.8% | -21.2% (active) | 27.8% | -32% (active) | 18.4% | 8.16% (active) | -1.35% (active) | 16.4% | 9.34% (active)
5 | C#Cc1cccc(NC(=O)C2CCCCN2C(=O)CCl)c1 (stereo not given) | -76.1% [8.25 µM] (active) | -53.4% [8.25 µM] (active) | 65.1% [8.25 µM] | 26.6% [8.25 µM] | 10.9% [8.25 µM] | -54.2% [8.25 µM] (active) | -57% [8.25 µM] (active) | 36.5% [8.25 µM] | -72.9% [8.25 µM] (active) | -52.5% [8.25 µM] (active) | -33.8% [8.25 µM] (active) | 2.41% [8.25 µM] (active) | -86.7% [8.25 µM] (active) | -62% [8.25 µM] (active) | -87.8% [8.25 µM] (active) | -53.2% [8.25 µM] (active) | 52.4% [8.25 µM] | -91.1% [8.25 µM] (active) | -0.384% [8.25 µM] (active) | -41.9% [8.25 µM] (active)
6 | C[C@H](c1nc2ccc(C#N)cc2[nH]1)[C@H]1CC[C@H]2[C@@H]3CCC4=CC(=O)CC[C@]4(C)[C@H]3CC[C@]12C | 59.7% | 78.4% | 94.4% | 101% | 64% | -9.25% (active) | 69.8% | 63.9% | 67.4% | 79.2% | 68.9% | 40.8% | 85.6% | 70.1% | 64.3% | 78.5% | 48.7% | 62.9% | 68.2% | 70.1%
7 | S=c1ccnc[nH]1 | 103% | 107% | 114% | 109% | 105% | 76.2% | 65.8% | 98.2% | 89.7% | 102% | 116% | 113% | 123% | 115% | 128% | 113% | 115% | 100% | 105% | 96.6%
8 | CC[C@@H](C(=O)[C@@H](C)[C@@H](O)[C@H](C)[C@@H]1O[C@@H]([C@@H](CC)C(=O)ONC(=O)c2ccccc2O)CC[C@@H]1C)C1O[C@]2(C=CC(=O)[C@]3(CC[C@@](C)([C@H]4CC[C@](O)(CC)[C@H](C)O4)O3)O2)[C@H](C)C[C@@H]1C (stereo not given in full) | 23.1% | 52.7% | 70% | 58.3% | 33.5% | 37.3% | 23.9% | 23.8% | 61.7% | 11.6% | 40.3% | 28.6% | 4.34% (active) | 50.9% | 35.2% | 54.2% | 44.7% | 27.5% | 38.3% | 63.6%
9 | O=C(NNc1nc2cc(F)ccc2n2c(CN3CCOCC3)ccc12)c1ccccc1 | 19.7% | 17.4% | 25.1% | 14.6% | 0.156% (active) | 27.8% | 9.17% (active) | 2.97% (active) | 6.29% (active) | 1.54% (active) | 23.6% | 5.32% (active) | 8.12% (active) | 17.3% | -0.227% (active) | 14.8% | 0.468% (active) | 4.33% (active) | -6.53% (active) | -15.6% (active)
10 | C/C(Cc1ccc(Cl)cc1)=C(\c1ccc(OCCN2CCCCCC2)cc1)c1ccc(OC(=O)c2ccccc2)cc1 | 46.8% | 86.2% | 70% | 81% | 3.3% (active) | -4.45% (active) | 62.4% | 54.3% | 12% | 44.7% | 55.6% | 1.83% (active) | 11.7% | 39.7% | 22% | 37.1% | 56% | 71% | 45.2% | -49.8% (active)
11 | O=C1/C(=C/c2ccccn2)SC(=S)N1N1CCOCC1 | 96.7% | 95.1% | 97.5% | 96.6% | 104% | 84.8% | 86.8% | 103% | 103% | 103% | 104% | 103% | 92.2% | 92% | 92.5% | 99% | 95.8% | 105% | 91.8% | 100%
12 | CNCCCNc1nc2ccccc2c2c(=O)c3cc(Cl)ccc3sc12 | 70.1% | 101% | 70.4% | 60.5% | -70.5% (active) | 9.37% (active) | 17.6% | 17.8% | 52.7% | -84.4% (active) | -8.94% (active) | -70.1% (active) | 17.6% | -58.8% (active) | 61.1% | 53.8% | 62.6% | 70.8% | 92.8% | -57.2% (active)
13 | C#Cc1cccc(Nc2ncnc3cc(NC(=O)CCl)ccc23)c1 | -63.5% (active) | -42.2% (active) | -16.4% (active) | -70.3% (active) | -58.7% (active) | -75.3% (active) | -66% (active) | -23.7% (active) | -79.3% (active) | -70.4% (active) | -96.8% (active) | -15.6% (active) | -74.3% (active) | -70.3% (active) | -86.2% (active) | -59.7% (active) | -82.5% (active) | -90.9% (active) | -7% (active) | -87.4% (active)
14 | Ic1ccc(Nc2nc3nonc3nc2Nc2ccc(I)cc2)cc1 | 1.49% (active) | 0.546% (active) | 10.9% | -18.3% (active) | 3.11% (active) | -16.4% (active) | -20.2% (active) | 4.13% (active) | 8.27% (active) | -62.7% (active) | 22.7% | 4.38% (active) | -17.9% (active) | -5.93% (active) | -0.305% (active) | 20.8% | -47.6% (active) | 17% | -29.7% (active) | 2.71% (active)
15 | Cc1nc2sc(C(=O)Nc3cccc4ccccc34)c(N)c2cc1C(=O)c1ccccc1 | 40.2% | 68.3% | 62.4% | 42.5% | 7.31% (active) | 77.6% | 15.5% | 23.5% | 42.5% | -2.82% (active) | 18.3% | 9.45% (active) | 58.5% | 15.2% | 22.6% | 53.4% | 10.4% | -12.1% (active) | 72.7% | 12.4%
